Screens: PubChem, National Center for Advancing Translational Sciences (NCATS)
An excerpt weighted towards active compounds, which were near 2.5% of everything screened.
Cruzain Triton: qHTS Assay for Promiscuous and Specific Inhibitors of Cruzain (with detergent) | purified cruzain, Z-FR-AMC fluorescence, 0.01% Triton | Cruzipain (Trypanosoma cruzi), P25779 | AID 1478, 2009 | hit rate 0.43% among 200,000 | Potency, µM, without a hit: max response, negative = inhibition, usual class: inhibitors;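 further: plate controls were neutral wells for no effect and buffer without enzyme for full effect; nearly all actives have a fitted effect of over 40% in size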
Target sequence (P25779 123-467 limits assumed): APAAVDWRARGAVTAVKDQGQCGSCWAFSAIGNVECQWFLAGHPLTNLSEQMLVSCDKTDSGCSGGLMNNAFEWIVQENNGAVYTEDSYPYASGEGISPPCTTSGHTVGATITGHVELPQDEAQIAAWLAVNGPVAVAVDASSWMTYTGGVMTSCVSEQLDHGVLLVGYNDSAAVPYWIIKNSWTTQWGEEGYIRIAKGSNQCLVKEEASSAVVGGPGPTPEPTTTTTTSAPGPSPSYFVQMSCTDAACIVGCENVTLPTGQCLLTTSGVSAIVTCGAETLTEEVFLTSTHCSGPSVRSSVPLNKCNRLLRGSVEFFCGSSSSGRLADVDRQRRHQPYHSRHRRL
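Sodium acetate buffer (100 mM, pH 5.5) containing 5 mM DTT and 0.01% Triton X-100 hosted 1.5 nM cruzain and test compound for 15 min at room temperature. Cleavage of 2 uM Z-FR-AMC was then tracked by fluorescence.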
Cruzain inh noDet: qHTS Assay for Promiscuous and Specific Inhibitors of Cruzain (without detergent); Potency, µM, for inactives: max response, negative = inhibition, usual class: inhibitors; hit rate 2.3% among 200,000; AID 1476, 2009; purified cruzain, Z-FR-AMC fluorescence, no detergent;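 further: plate controls were enzyme without inhibitor for no effect and buffer without enzyme for full effect; nearly all actives have a fitted effect of over 40% in size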
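Purified cruzain at 1.5 nM, pre-incubated 15 min with compound at room temperature in 100 mM sodium acetate pH 5.5, 5 mM DTT, 0.00005% Triton X-100. Reaction started with 2 uM Z-FR-AMC; AMC fluorescence increase over 60 s gives rate.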
Starred values were filed as active, the others as inactive; ? = inconclusive. The call rests on the fitted dose curve; in most records, active means well fitted curve in the direction sought with a large enough effect; inconclusive means small, poorly fitted or top-dose-only effect, or another doubt; inactive means no such curve, though single readings can be large; an effect the other way counts as inactive or inconclusive. Potency means the concentration at half of the fitted maximal effect.

SMILES	Cruzain Triton	Cruzain inh noDet
Cc1cc(N2C(=O)C(O)=C(C(=O)c3ccc(C)o3)C2c2cccs2)no1 (stereo unspecified)	3.2%	-8.1%
CCc1ccccc1N1CC(c2nc3ccccc3n2Cc2cccc(C)c2)CC1=O (stereo unspecified)	-11.3%	?
CCOC(=O)c1c(C)[nH]c(C=C2C(=O)CCCC2=O)c1O	-8.3%	-1.7%
CC(=O)OC1CCC2(C)C3CCC4(C)C(CC5CCCCC54C(C)=O)C3CC(=O)[C@@]2(O)C1 (stereo partly specified)	1.0%	5.7%
CC(C)(C)NC(=O)Cc1ccc(S(=O)(=O)N2CCCC2)s1	-5.7%	-4.0%
COC(=O)c1sc2cc(C(F)(F)F)cnc2c1-c1ccccc1	3.3%	0.1%
CNS(=O)(=O)c1cccc(C(=O)OCc2csc(-c3ccccc3)n2)c1	-6.6%	-2.8%
COC(=O)Cn1c(=NC(=O)c2nc3ccccc3s2)sc2cc(S(C)(=O)=O)ccc21	-8.3%	17.2%
CC(=O)c1ccc(NC(=O)c2nc(-c3ccccc3)n(-c3ccc(C)cc3)n2)cc1	-5.5%	7.6%
Cc1cc(NC(=O)COC(=O)c2oc3c(ccc4ccccc43)c2C)no1	0.6%	20µM*
CCOc1ccccc1NC(=O)Cn1c(=O)ccc2cc(S(=O)(=O)N3CCCC3)ccc21	-4.7%	0.8%
O=C(Nc1cccc(Cl)c1Cl)C1CC(=O)N(c2ccc(Br)cc2)C1 (stereo unspecified)	-1.1%	25.1µM*
CN(C)c1ccc(N=O)cc1	25.1µM*	31.6µM*
COc1ccccc1/C=C/C=N/n1c(-c2cc(C)[nH]n2)n[nH]c1=S	-8.7%	3.6%
COc1ccc(S(=O)(=O)N2CCN(Cc3ccc4c(c3)OCO4)CC2)cc1OC	-0.4%	-7.0%
CC(=O)COC(=O)CNC(=O)c1ccc(Br)cc1	-23.9%	-23.9%
CC1Cc2cc(S(=O)(=O)CCC(=O)Nc3ccc(Cl)cc3F)ccc2N1C(=O)C1CC1 (stereo unspecified)	-2.4%	-11.8%
Cc1ccccc1NC(=O)N1CCc2c(sc3c2CCCC3)C1c1ccccc1 (stereo unspecified)	-0.4%	?
O=C(Nc1ccc(Br)cc1)c1cc(-c2cccs2)nc2ccccc12	-6.0%	-1.9%
O=c1c(-c2cc(F)cc(F)c2)nc2cnc(N3CCOCC3)nc2n1CCc1ccccc1	1.7%	-4.4%
O=C(Nc1nnc(-c2ccc(Cl)cc2)o1)NC1CCCCC1	8.7%	25.1µM*
Cc1c(Cl)cccc1NC(=O)C(C)N(c1ccccc1)S(C)(=O)=O (stereo unspecified)	-3.6%	-1.4%
CN1C(=O)C2(c3ccccc31)N(c1ccc(Br)cc1)C(=O)CS2(=O)=O (stereo unspecified)	-0.7%	10µM*
COc1ccc2[nH]c3c(NCCCN4CCCC4=O)ncnc3c2c1	?	-22.9%
O=C(Cn1c(=O)sc2ccccc21)Nc1ccc(S(=O)(=O)N2CCCCC2)cc1	-4.9%	31.6µM*
SMILES	Cruzain Triton	Cruzain inh noDet
Cc1c(C)n(Cc2ccccc2)c2ccc(C(=O)N3CCN(c4ccc(F)cc4)CC3)cc12	-1.1%	31.6µM*
O=C(COc1ccc2c(c1)CCC2)NCc1ccc(Cl)cc1	-6.1%	-5.0%
CCCc1nnc(NC(=O)c2cc3ccccc3oc2=O)s1	1.7%	-8.9%
Cc1c(C(=O)OCc2ccccc2)[nH]c2c1C(=O)CC(c1ccc(C(C)(C)C)cc1)C2 (stereo unspecified)	-1.6%	-9.4%
CC(C)CC(C(=O)Nc1oc(-c2ccccc2)c(-c2ccccc2)c1C#N)N1C(=O)c2ccccc2C1=O (stereo unspecified)	-3.4%	3.16µM*
Cc1ccc(NCc2cc3cc4c(cc3n(CC(=O)Nc3ccc(C)cc3)c2=O)OCCO4)cc1	-6.6%	?
Cc1ccc2cc(C#N)c(SCC(=O)NNC(=O)Cc3ccccc3)nc2c1	-2.5%	10µM*
CN(C)c1ccc(C(CNS(=O)(=O)c2ccc(F)cc2)c2c[nH]c3ccccc23)cc1 (stereo unspecified)	-9.5%	31.6µM*
COc1ccc(NC(=O)C2(c3ccc(NC(=O)c4ccc(OC)cc4)cc3)CCCC2)cc1	-0.2%	7.94µM*
COc1ccc(-c2nc(-c3ccccc3)c(-c3cccs3)[nH]2)cc1OC	-2.1%	25.1%
CCN1CC=C2C(C1)C(c1ccc(Cl)s1)C(C#N)=C(N)C2(C#N)C#N (stereo unspecified)	25.1µM*	25.1µM*
Cc1cccc(-n2cnc3cc(C(=O)NC4CCCCCC4)ccc32)c1	-0.3%	4.1%
CCOc1ccccc1NC(=O)Nc1ccc(Cl)cc1	-9.7%	-10.1%
CCCC(C(=O)NCc1ccccc1)N(C(=O)Cn1nnc(-c2cccs2)n1)c1ccc2c(c1)OCCO2 (stereo unspecified)	0.8%	20µM*
O=C(N/N=C/C=C\c1ccccc1[N+](=O)[O-])c1cc(-c2ccc3ccccc3c2)n[nH]1	-12.7%	7.94µM*
COc1ccc(OC)c(NS(=O)(=O)c2ccc(-c3cc(C)no3)s2)c1	-5.1%	-17.8%
CCN1CCSc2ccc(C(=O)NCc3cccc(F)c3)cc21	0.9%	7.2%
Cc1ccc2[nH]c(=O)c(CN(CCc3ccccc3)Cc3nnnn3CC3CCCO3)cc2c1 (stereo unspecified)	-7.1%	24.3%
CC[C@@]1(O)C(=O)OCc2c1cc1n(c2=O)-c2cc3ccccc3nc2C1	0.2%	-2.1%
O=C(Nc1ccccc1)c1cc2ccccc2o1	-1.9%	-4.3%
CCOc1ccc(-c2nnc(SCC(=O)Nc3cc(C)ccc3OC)o2)cc1	31.6µM*	?
CCn1nc(-c2cccs2)nc2c(=O)n(C)c(=O)nc1-2	2.24µM*	2µM*
Cc1ccc(C(=O)N2CCc3cc(CNC(=O)c4ccnn4C)ccc32)cc1	0.3%	7.5%
O=C1CC(c2ccccc2)Cc2[nH]c(=O)c(C(=O)Nc3cccc(F)c3)cc21 (stereo unspecified)	0.0%	5.3%
Cc1ccc(S(=O)(=O)Nc2ccc(S(=O)(=O)N3CCCC3)cc2)cc1	-1.8%	0.2%
SMILES	Cruzain Triton	Cruzain inh noDet
CSc1nc(NC(C)C)nc(NC(C)C)n1	2.6%	-8.1%
COc1ccc(OC)c(NC(=O)[C@H](CSCc2ccccc2)N2Cc3ccccc3C2=O)c1	-0.1%	9.8%
O=C(CSc1ncc2c(n1)-c1ccccc1N(Cc1ccc(F)cc1)S2(=O)=O)c1ccc(Cl)cc1	0.8%	25.1µM*
CC(C)CC(=O)Nc1ccccc1OCc1cc(=O)n2ccccc2n1	3.7%	-8.3%
O=C(c1ccc(F)cc1)n1ccc(-c2cnc(-c3ccccc3)s2)n1	2.7%	6.31µM*
O=C(c1ccc(Cl)c(Cl)c1)c1cnc(Nc2ccccc2)s1	4.8%	20µM*
C=CCn1c(C)cc(C(=O)CSc2nc3ccccc3[nH]2)c1C	7.0%	-6.8%
C/C(=N\NC(=O)CNc1cccc(C)c1)c1ccc(Br)s1	-11.2%	-12.2%
COC(=O)C1(C)C=CC2(CCCCC2)N1C(=O)c1ccccc1 (stereo unspecified)	-1.3%	-5.3%
CCc1ccc(CNC(=O)c2c(C)oc3ncn(CC(C)C)c(=O)c23)cc1	-3.7%	5.5%
CCc1cccc(C)c1NC(=O)C(CC)n1ncn2c(cc3cc(C)ccc32)c1=O (stereo unspecified)	-2.6%	0.9%
Cc1cc2ccccc2n1CCNC(=O)c1cc(C(F)(F)F)cc(C(F)(F)F)c1	-0.8%	17.6%
COCCNC(=O)CCCn1c(=O)c2ccccc2n(CC(=O)NCCC2=CCCCC2)c1=O	0.4%	14.8%
O=C(NNC(=O)c1sc2cccc(Cl)c2c1Cl)NC1CCCCC1	-9.0%	-7.2%
Cc1cccc2c1Oc1ccccc1[C@@H]2NC(=O)c1ccc([N+](=O)[O-])cc1	-0.6%	-3.0%
CCCC12CN3CC(C)(CN(C1)C3c1cn(CC)c3ccccc13)C2=O (stereo unspecified)	-1.6%	12.1%
Cc1nc2ccccc2n1CCc1nc2c3ccccc3nc(SCc3ccccc3F)n2n1	1.5%	1.9%
O=C(Cc1sc(-c2ccccc2Cl)nc1-c1ccccc1)Nc1ccc(F)cc1	5.1%	15.8µM*
